Assay outcomes (PubChem)
ELG1 DNA repair = inhibitors of ELG1-dependent DNA repair in HEK293T cells | HEK293T ELG1-luciferase reporter, luminescence, 16 h; DNA damage induced by 5-fluorouridine | actives 2.3% (n = 330,000) | Potency, µM (doses to about 46.1 µM), hits mostly inhibitors; note: nearly all actives have a fitted effect of over 55% in size
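Overnight (16 hr) co-exposure of 2,000 cells/well to 5-fluorouridine and compound at 37 °C preceded detection. Luciferase was quantified via ONE-Glo luminescence; loss of signal denotes inhibition.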
ELG1 genotox = induces genotoxicity in HEK293T cells with luciferase-tagged ELG1; Potency, µM (series often up to 46 µM), most hits filed as activators; HEK293T ELG1-luciferase reporter, luminescence, 16 h; AID 504466; actives 1.3% (n = 330,000); note: nearly all actives have a fitted effect of over 60% in size
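Genotoxic stress is detected as increased luminescence from luciferase-tagged ELG1 in HEK293T cells, measured with ONE-Glo after a 16 hr treatment at 37 °C.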
SMN2 splice up = SMN2 splice variant enhancement; HEK293 SMN2-luciferase splicing reporter, luminescence, 30-36 h; Potency, µM (series often up to 46.1 µM), most hits filed as activators; actives 2.8% (n = 210,000); AID 1458; note: nearly all actives have a fitted effect of over 55% in size
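HEK293 cells carry an SMN2 […]–luciferase reporter in which exon 7 inclusion puts luciferase in frame. Cells were plated 10-12 h before compound addition, then incubated 30-36 h at 37C. ONE-Glo luminescence was read; sodium butyrate at 4.5 mM final served as control.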
Rab9 prom act = activators of Rab9 promoter | Potency, µM (doses to about 9.22 µM), most hits filed as activators | actives 2.8% (n = 320,000) | Huh7 Rab9 promoter-luciferase reporter, luminescence, 24 h; note: nearly all actives have a fitted effect of over 60% in size
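Rab9 promoter-driven luciferase in stably transfected Huh7 cells; 1500 cells/well rested 2 h, exposed to compound in DMSO for 24 h at 37 °C, 5% CO2. Luminescence read 10 min after adding luciferase reagent at ambient temperature.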
NPC1 prom act = activators of NPC1 promoter | Huh7 NPC1 promoter luciferase reporter, 24 h | Potency, µM (top dose mostly 9.22 µM), hits mostly activators | actives 2.4% (n = 320,000) | AID 485313; note: nearly all actives have a fitted effect of over 60% in size
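Quantitative HTS used a cell-based reporter: Huh7 cells stably bearing the NPC1 promoter upstream of luciferase were treated with compounds for 24 h, and promoter activation was read as luminescence.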
FLuc modulator = inhibits or activates purified firefly luciferase, miR-21 counter-screen | P08659 | purified FLuc, Km substrates, luminescence inhibition | Potency, µM (top dose mostly 57.5 µM), hits mostly inhibitors | actives 6.9% (n = 360,000) | AID 588342; note: nearly all actives have a fitted effect of over 55% in size
Target sequence (P08659 whole entry, looked up): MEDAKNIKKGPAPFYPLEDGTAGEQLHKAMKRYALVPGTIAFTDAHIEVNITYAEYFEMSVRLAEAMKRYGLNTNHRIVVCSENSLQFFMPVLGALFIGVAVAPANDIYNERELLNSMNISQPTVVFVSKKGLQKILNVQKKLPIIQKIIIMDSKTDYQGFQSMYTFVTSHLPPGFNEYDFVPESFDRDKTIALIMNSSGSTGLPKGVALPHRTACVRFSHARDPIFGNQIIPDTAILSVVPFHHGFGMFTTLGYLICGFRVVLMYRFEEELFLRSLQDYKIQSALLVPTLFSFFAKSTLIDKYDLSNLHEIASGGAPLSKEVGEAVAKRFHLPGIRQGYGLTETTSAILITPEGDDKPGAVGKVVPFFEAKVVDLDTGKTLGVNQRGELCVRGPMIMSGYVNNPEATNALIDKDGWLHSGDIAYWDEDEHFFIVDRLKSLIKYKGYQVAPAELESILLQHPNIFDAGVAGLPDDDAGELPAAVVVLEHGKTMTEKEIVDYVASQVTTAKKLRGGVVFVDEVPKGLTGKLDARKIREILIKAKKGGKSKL
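Purified P. pyralis luciferase, 10 nM final, with Km-level 10 uM D-luciferin and 10 uM ATP in 50 mM Tris acetate pH 7.5, 10 mM Mg acetate, 0.01% Tween-20, 0.05% BSA; 6-point qHTS titration about 60 µM downward; luminescence read.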
Hits are given with their value; 0 = inactive; ? = inconclusive; - = no result given; [ ] = another dose, or the depositor's remark. Rows were chosen to be rich in hits. Some 9.2% of all compounds tested hit in one or more screens of this group. Calls come from the whole dose curve; as a rule, active = well fitted curve in the direction sought with a large enough effect; inconclusive = small, poorly fitted or top-dose-only effect, or another doubt; inactive = no such curve, though single readings can be large; an effect the other way counts as inactive or inconclusive.

SMILES | ELG1 DNA repair | ELG1 genotox | SMN2 splice up | Rab9 prom act | NPC1 prom act | FLuc modulator
CCOCCCN(CCC#N)C(=O)C1CCN(S(=O)(=O)c2ccc(-n3cnnn3)cc2)CC1 | 0 | 0 | - | 0 | 0 | 0
Cc1cc(NS(=O)(=O)c2ccc(NC(=O)COc3ccccc3Br)cc2)no1 | - | - | 0 | - | - | ?
CCOC(=O)N1CCN(Cc2nnc(-c3cccc(Br)c3)o2)CC1 | ? | 0 | - | 0 | 0 | 0
Cc1ccc(C(=O)Nc2nnc(C3CCCCC3)s2)o1 | ? | 3.7µM | 11µM | 4µM | 1.8µM | 9.5µM
CC(C)(C)c1cc(NC(=O)c2cccc([N+](=O)[O-])c2)no1 | ? | ? | 2.8µM | 1.4µM | 2.2µM | ?
COc1cc(/C=N/N(C)C)ccc1OC(=O)c1cccs1 | 0 | 0 | 0 | 0 | 0 | 27µM
O=C(OCC(=O)c1ccc(Cl)cc1Cl)c1cnccn1 | 0 | 0 | - | 0 | 0 | 12µM
CCN(CC)S(=O)(=O)c1cccc(NC(=O)CNc2cccc(S(=O)(=O)N3CCCC3)c2)c1 | 0.33µM | 0 | - | 0 | 0 | 0
CN(C)c1c(F)cc(-c2nn[nH]n2)cc1F | ? | 0 | - | 0 | 0 | 15µM
N#C/C(=C/C=C/c1ccccc1)C(=O)Nc1ccccc1 | 5.8µM | 0 | 0 | 0 | 0 | 0
Cc1noc(C(=O)Nc2ccc3c(c2)OCO3)c1Cl | ? | ? | ? | 4µM | ? | 19µM
CC1CCc2c(sc3ncnc(SC(C)C(=O)NCC4CCCO4)c23)C1 (stereo unspecified) | 0 | 0 | - | 0 | 0 | 0
COc1ccc(-c2oc3c(OC)c(OC)c(OC)c(O)c3c(=O)c2OC)cc1OC | 12µM | 0 | - | 0 | 0 | 0
Cc1ccc(C(=O)N/C(=C\c2ccccc2)C(=O)OCc2ccccc2)cc1 | ? | ? | 20µM | ? | ? | 15µM
O=c1cc2oc3cc(O)c(O)cc3c(-c3ccccc3[N+](=O)[O-])c-2cc1O | 21µM | 0 | - | 0 | 0 | ?
O=C(NCCCn1cccn1)C1CCC(=O)N(Cc2ccccc2F)C1 (stereo unspecified) | 0 | 0 | - | 0 | 0 | 0
COc1ccc(NC(=O)CCCc2ccccc2)cc1OC | ? | 18µM | - | 4µM | 3.5µM | ?
CN(C)c1ccc(NC(=O)/C=C/c2ccccc2Cl)cc1 | ? | ? | 20µM | 2.5µM | ? | 1.2µM
COCCOC(=O)c1c(NC(=O)CN2c3ccccc3CC2C)sc(C(N)=O)c1C (stereo unspecified) | 9.2µM | 0 | 0 | 0 | 0 | 0
COc1cccc(COc2ccc3ccc(=O)oc3c2)c1 | ? | ? | - | 3.16µM | ? | 13.5µM
CC(=O)Nc1ccc(NC(=O)CSc2ccc3nnc(CCNS(=O)(=O)c4ccc(C)cc4)n3n2)cc1 | 0 | 0[9.26 µM] | - | 0 | 0 | 0
CC(C)(C)SCCNS(=O)(=O)c1ccc(C#N)cc1 | 0 | 0 | - | 0 | 0 | 0
Cc1ccc(-n2cccn2)c(CN2CCCC(C(=O)c3sccc3C)C2)c1 (stereo unspecified) | 16µM | 0 | - | 0 | 0 | 0
N#Cc1c(N)n(-c2cccc(Cl)c2)c2nc3ccccc3nc12 | - | - | 0 | - | - | 0
COc1ccc(C(=O)/C=C/c2ccc3c(c2)OCCO3)cc1 | ? | 0 | - | ? | 0 | 1.7µM
SMILES | ELG1 DNA repair | ELG1 genotox | SMN2 splice up | Rab9 prom act | NPC1 prom act | FLuc modulator
Cc1cccc(C)c1OCC(=O)Nc1c(C(=O)c2ccc(Br)cc2)oc2ccccc12 | - | - | 0 | - | - | 0
CCN(Cc1ccncc1)Cc1c(O)ccc2cc(Br)ccc12 | 0 | 0 | 0 | 0 | 0 | 0
C=CCn1c(COc2ccc(OC)cc2)nc2ccccc21 | ? | ? | - | ? | ? | 17µM
CCc1cc(=O)[nH]c(SCCC(F)=C(F)F)n1 | 0 | 0 | 0 | 0 | 0 | 0
Cc1ccc(OC(C)C(=O)NCC2(N3CCOCC3)CCCCC2)cc1C (stereo unspecified) | - | - | - | - | - | 0
CC(/C=C1\SC(=S)N(CCC(=O)Nc2cccc(C(=O)O)c2)C1=O)=C\c1ccccc1 | 0 | 0 | - | 0 | 0 | 23.9µM
CCCOc1ccc(C(=O)CCC(=O)OCC(=O)Nc2cccc(S(N)(=O)=O)c2)cc1 | ? | 0 | - | 0 | 0 | 11µM
Cc1ccc(NC(=O)C(=O)N2CCCC2)cc1Cl | ? | ? | 10µM | 2.8µM | 3.2µM | 2.1µM
COc1ccccc1N1CCN(/N=C/c2ccc(OC)c(OC)c2OC)CC1 | 0 | 0 | 0 | 0 | 0 | 0
Cc1cccc(C(=O)Nc2cc(C)ccc2NC(=O)COc2ccccc2)c1 | ? | 0 | 0 | 0 | 0 | 0
CCOc1cccc2cc(-c3cn4cc(C)ccc4n3)c(=O)oc12 | ? | ? | 2.8µM | 0.56µM | 0.63µM | 0.12µM
Cc1ccc(CN2CCN(CC(=O)N=Nc3c(O)[nH]c4ccccc34)CC2)cc1 | 8.2µM | 0 | 0 | 0 | 0 | 0
O=C(Nc1ccc(Cl)cc1)Nc1ccc2c(c1)OCO2 | ? | 4.1µM | - | 1.8µM | 1.1µM | 2.1µM
Brc1ccc(CSc2ncn[nH]2)cc1 | 0 | 0 | 0 | 0 | 0 | 0
COc1ccc(COC(=O)N/N=C/c2cccs2)cc1 | ? | ? | - | ? | 0 | 0
O=C(Cc1ccc(Br)cc1)N1CCCC1 | 0 | 0 | - | 0 | 0 | 0
O=C(c1cc(-c2ccc(Cl)c(Cl)c2)on1)N1CCCCC1 | ? | ? | 22µM | 1µM | 2.8µM | 4.3µM
COc1cc(/C=C2\SC(=S)N(CCC(=O)Nc3ccccc3O)C2=O)cc(OC)c1OC | 7.3µM | 0 | - | 0 | 0 | 0
CCC(C)Sc1oc(-c2ccco2)nc1S(=O)(=O)c1ccc(Cl)cc1 (stereo unspecified) | - | - | 0 | - | - | 0
CCNC(=S)Nc1ccc(NC(=O)c2ccccc2O)cc1 | 0 | 0 | - | 0 | 0 | 12µM
O=C(NCCN1C(=O)S/C(=C\c2ccccc2)C1=O)c1cc(S(=O)(=O)N2CCOCC2)c(Cl)cc1Cl | 14.6µM | 0 | 0 | 0 | 0 | 0
Cc1nc(NC(=O)CN2CC(C)OC(C)C2)sc1C(=O)N(C)C (stereo unspecified) | 0 | 0 | - | 0 | 0 | 0
COc1ccccc1N1CCN(C(=O)c2cc3c(=O)n4cccc(C)c4nc3s2)CC1 | ? | 0 | - | 0 | 0 | 0
CC1C(=O)N2CCCc3cc(S(=O)(=O)N(C)c4ccccc4)cc1c32 (stereo unspecified) | 0 | 0 | - | 0 | 0 | 0
COc1cc(OC)c(OC)cc1/C=C/C(=O)c1ccc(NS(=O)(=O)c2ccc(C)cc2)cc1 | 15µM | 0 | 0 | 0 | 0 | 0
COc1ccc(Cn2c(=O)c3oc4ccccc4c3n(CC(=O)Nc3c(C)cccc3C)c2=O)cc1 | - | - | - | - | - | 0
Cc1nc2c3ccccc3nc(SCC(=O)c3ccc(Cl)cc3)n2n1 | 0 | 0 | 0 | 0 | 0 | 0
O=C(Nc1ccccc1)NN(C(=O)CCl)c1ccccc1 | 23µM | 0 | - | 0 | 0 | 0
